Drawing on PubChem BioAssay (NCI), this text covers growth for 14 compounds.

Experiment in all cases: NCI-60 one-dose screen, 48 h (100 = growth as untreated, 0 = no growth, -100 = all killed)
Settings in all cases: 10 µM unless noted

Assay [1] deals with NCI-H23 lung.
In assay [2] the test system is NCI-H226 lung.
Assay [3] has as its system NCI-H322M lung.
Assay [4] deals with NCI-H460 lung.
In assay [5] the test system is HOP-92 NSCLC.
Assay [6] relates to NCI-H522 lung.
Assay [7] concerns A549/ATCC NSCLC.
For assay [8], the system named is 786-0 renal.
Assay [9] concerns COLO 205 colon.

The panel holds about 83,000 compounds, 20% with a hit somewhere; the sample as a whole holds those more often.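 Negative percent growth values reflect cell death: -40 means 40% of the cells present at the start died, and -100 means all died.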 A number with no mark means an inactive call. Calls of active or inactive are those of the source. How the source made its calls: active means growth percent below 10; inactive means the rest.

`O=C(/C=C/c1ccc(Cl)cc1)c1cccc(OCCCOc2cccc(C(=O)/C=C/c3ccc(Cl)cc3)c2)c1`: the growth in assay [1] is 102%; in assay [2], 104%; in assay [3], 103%; in [4], 102%; in assay [5], 120%; in assay [6] it was 96.2%. In addition, the growth in assay [7] is 92.7%; in assay [8], 102%; in assay [9], 113%.

As to `C/C=C(/C)n1cnc2c(Nc3ccccn3)nc(Cl)nc21`, the growth in [1] was 102%; in assay [2], 102%; in assay [3], 99.3%; in assay [4], 103%; in assay [5] it was 99.9%; in assay [6], 87.1%. In addition, the results for the growth in [7], in assay [8] and in assay [9] were 104%, 101% and 114%, respectively.

`CN1CCN(CCOc2ccc(-c3cnc4c(-c5cccc(F)c5F)cnn4c3)cc2)CC1`: the growth in assay [1] was 35.9%; in assay [2] it was 97.9%; in assay [3], 96%; in assay [4], -55.9% (active); in assay [5], 100%; in assay [7], -7.4% (active). Also, the growth is -61.4% (active) in assay [8] and 87.6% in [9].

Consider `CN(C)c1ccc(/C=C(\C#N)c2cc3ccccc3[nH]2)cc1`, for which the growth in assay [1] is 28.4%; in assay [2] it was 70.8%; in assay [3], 38.4%; in assay [4] it was 13.3%; in [5], 26.4%; in [6] it was -9.55% (active). Also, the growth in assay [7] is 41.4%; in assay [8] it was 32.9%; in [9], 4% (active).

With `CC1=C2[C@@H](CC1)[C@]1(C)O[C@@](c3ccccc3)(C[C@H]1OC(=O)CO)[C@H]2OC(=O)/C=C/c1ccccc1`, the growth was 99.3% in [1]; 80.8% in [2]; 101% in [3]; 85.2% in assay [4]; 96.2% in assay [5]; 72.3% in assay [6]. Further, the growth was 74.4% in [7], 68.7% in [8] and 110% in [9].

In the case of `C[C@H](C(=O)N(CCc1ccc(Cl)c(Cl)c1)Cc1cncs1)[C@@H]1CC[C@H](C[C@H](C)n2cc(CN3CCC(c4ccc(Cl)cc4)CC3)nn2)O1`, the growth in [1] is 98.2%; in assay [2] it was 85%; in [3], 92.7%; in assay [4], 103%; in [5], 106%; in assay [6], 86.7%. Moreover, the results for the growth in assay [7], in assay [8] and in [9] were 96.3%, 93.2% and 97.6%, respectively.

Take `CC(C)=CCNc1ncnc2c1ncn2C1OC(CO)C(O)C1O` (stereo not drawn): the growth in assay [1] is -19.3% [1 mM] (active); in [2] it was -70.3% [1 mM] (active); in assay [3] it was -4.69% [1 mM] (active); in assay [4], 2.5% [1 mM] (active); in [5], -77.2% [1 mM] (active); in assay [8], -31.4% [1 mM] (active). Besides, the growth in assay [9] was -6.05% [1 mM] (active).

For the compound `NS(=O)(=O)c1ccc(-c2cc(-c3nnc(SCC(=O)Nc4ccc(C(=O)/C=C/c5ccc(Cl)cc5)cc4)n3-c3ccccc3)c3ccccc3n2)cc1`, the growth in [1] was 102%; in assay [2], 96.6%; in assay [3], 89.3%; in [4], 97.7%; in assay [5], 93.1%; in [6] it was 89.9%. The figures for the growth in assay [7], in assay [8] and in assay [9] were 95%, 73.4% and 103%, respectively.

On to `COc1ccc(C(=O)/C=C/c2ccc(N3CCCCC3)cc2)cc1OC`, for which the growth was 92.5% in [1]; 72.7% in assay [2]; 91.5% in assay [3]; 97.9% in assay [4]; 69.9% in [5]; 84.4% in assay [6]. In addition, the growth in assay [7] was 90%; in assay [8], 103%; in assay [9] it was 100%.

For `C=C(CNCCO)[C@@H]1CC[C@]2(CO)CC[C@]3(C)[C@H](CC[C@@H]4[C@@]5(C)CCC(N)C(C)(C)[C@@H]5CC[C@]43C)[C@@H]12` (stereo partly drawn), the growth was 83.7% in assay [1]; 88% in [2]; 80.2% in assay [3]; -26.8% (active) in [4]; 54.5% in assay [5]; 0.745% (active) in [6]. The growth is 36.2% in [7], 11% in assay [8] and -74.7% (active) in [9].

With `COc1ccc(/C=C(/C(=O)n2cnnn2)c2cc(OC)c(OC)c(OC)c2)cc1`, the growth was 41.8% in assay [1]; 40.7% in assay [2]; 50.8% in assay [3]; 12.7% in [4]; 69.3% in [5]; 20.6% in [6]. In addition, the growth was 29% in assay [7], 35.5% in assay [8] and -3.15% (active) in [9].

In the case of `CCN1C(=O)N(CC)C2C1NN=c1s/c(=C3\C(=O)N(CC(C)C)c4ccccc43)c(=O)n12` (stereo not drawn), the growth in [1] was 31.1%; in assay [2] it was 61.5%; in assay [3] it was 58.1%; in [4], 5.36% (active); in [5], 66.3%; in [6], -2.72% (active). The growth in assay [7] was 21.6%; in assay [8] it was 37.2%; in assay [9] it was 17.6%.

Take `COc1ccc(/C=C/C(=O)c2ccc(NC(=O)CSc3nc4c([nH]3)c(=O)n(C)c(=O)n4C)cc2)cc1OC`: the growth in assay [1] was 93%; in assay [2] it was 81.1%; in assay [3], 81%; in [4], 94.6%; in assay [5], 73.2%; in assay [6] it was 96.8%. Also, the values for the growth in [7], in assay [8] and in assay [9] were 87.7%, 82.3% and 117%, respectively.

As to `COc1cc(C2C(C(=O)OCc3ccccc3)=C(C)NC(C)=C2C(=O)OCc2ccccc2)cc(OC)c1OC`, the growth in assay [1] is 29.3%; in assay [2] it was 32.2%; in assay [3] it was 58%; in assay [4], 25.6%; in assay [5] it was -4.65% (active); in [6] it was 25%. The growth in assay [7] was 23.4%; in [8], 25.2%; in assay [9] it was -47.7% (active).
